Reference: PubChem BioAssay (NCATS)
Results filed as inconclusive are left out. The source made the active and inactive calls. Unless noted, calls come from the whole dose curve; as a rule, active = well fitted curve in the direction sought with a large enough effect; inconclusive = small, poorly fitted or top-dose-only effect, or another doubt; inactive = no such curve, though single readings can be large; an effect the other way counts as inactive or inconclusive.

Tests used:
[1] = target: Lysosomal acid glucosylceramidase (Homo sapiens) (UniProt P04062); experiment: Glucocerebrosidase-p2 (AID 348; in the data active = potency below about 10 µM; note: potency is the fitted concentration of half-maximal effect); settings: purified GBA, blue fluorogenic substrate, 40 min
Chain of Lysosomal acid glucosylceramidase (Homo sapiens) (P04062 whole entry, looked up): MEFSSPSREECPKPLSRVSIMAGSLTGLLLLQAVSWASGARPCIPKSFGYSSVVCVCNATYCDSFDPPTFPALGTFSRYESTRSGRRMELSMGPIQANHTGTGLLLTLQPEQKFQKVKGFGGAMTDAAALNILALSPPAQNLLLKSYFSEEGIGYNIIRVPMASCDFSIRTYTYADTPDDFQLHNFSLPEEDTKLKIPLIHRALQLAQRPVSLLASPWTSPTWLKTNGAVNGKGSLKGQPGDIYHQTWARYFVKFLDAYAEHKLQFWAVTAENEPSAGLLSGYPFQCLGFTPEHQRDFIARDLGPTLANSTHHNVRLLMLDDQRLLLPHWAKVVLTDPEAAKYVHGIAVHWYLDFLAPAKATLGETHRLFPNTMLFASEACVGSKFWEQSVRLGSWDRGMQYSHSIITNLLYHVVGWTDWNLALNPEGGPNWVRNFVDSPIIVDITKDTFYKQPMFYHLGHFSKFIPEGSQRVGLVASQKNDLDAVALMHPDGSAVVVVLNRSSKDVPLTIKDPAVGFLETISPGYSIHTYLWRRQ
Outline: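 Compounds titrated from 0.6 nM upwards against 0.2 nM enzyme in pH 5.9 citric acid/KH2PO4, taurocholate, tween-20; blue fluorogenic substrate 80 uM, 40 min room temperature, stopped and read Ex 365/Em 440 for AC50.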

[2] = NFAT Signaling Pathway (AID 444; active = well fitted curve in either direction with a large enough effect, not every such curve was filed as active;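 note: carbachol stimulus at about its EC50 of 1 µM final; % is set by controls: 0 for no effect and ±100 for the full control effect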); settings: Jurkat NFAT-bla M1, carbachol, beta-lactamase ratio, 5 h; at 7.69 µM (top of the series) unless noted
Outline: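 Read-out: CCF4 FRET ratio (460 nm/530 nm) after 1 h RT dye loading, used for %activity and AC50 from titration series. Cells: Jurkat NFAT-β-lactamase/M1 line, treated with compound plus 1 uM carbachol for 5 h, 37 °C.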

[3] = target: Glucocorticoid receptor (Homo sapiens) (UniProt P04150); experiment: GR-GFP Redistribution (AID 450;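 active = compounds whose dose series gives a full or clear partial fitted curve of increased nuclear translocation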; note: potency is the fitted concentration of half-maximal effect); settings: U2OS GR-GFP nuclear translocation, laser cytometry, 2 h
Chain of Glucocorticoid receptor (Homo sapiens) (P04150 whole entry, looked up, the tested form may be a part): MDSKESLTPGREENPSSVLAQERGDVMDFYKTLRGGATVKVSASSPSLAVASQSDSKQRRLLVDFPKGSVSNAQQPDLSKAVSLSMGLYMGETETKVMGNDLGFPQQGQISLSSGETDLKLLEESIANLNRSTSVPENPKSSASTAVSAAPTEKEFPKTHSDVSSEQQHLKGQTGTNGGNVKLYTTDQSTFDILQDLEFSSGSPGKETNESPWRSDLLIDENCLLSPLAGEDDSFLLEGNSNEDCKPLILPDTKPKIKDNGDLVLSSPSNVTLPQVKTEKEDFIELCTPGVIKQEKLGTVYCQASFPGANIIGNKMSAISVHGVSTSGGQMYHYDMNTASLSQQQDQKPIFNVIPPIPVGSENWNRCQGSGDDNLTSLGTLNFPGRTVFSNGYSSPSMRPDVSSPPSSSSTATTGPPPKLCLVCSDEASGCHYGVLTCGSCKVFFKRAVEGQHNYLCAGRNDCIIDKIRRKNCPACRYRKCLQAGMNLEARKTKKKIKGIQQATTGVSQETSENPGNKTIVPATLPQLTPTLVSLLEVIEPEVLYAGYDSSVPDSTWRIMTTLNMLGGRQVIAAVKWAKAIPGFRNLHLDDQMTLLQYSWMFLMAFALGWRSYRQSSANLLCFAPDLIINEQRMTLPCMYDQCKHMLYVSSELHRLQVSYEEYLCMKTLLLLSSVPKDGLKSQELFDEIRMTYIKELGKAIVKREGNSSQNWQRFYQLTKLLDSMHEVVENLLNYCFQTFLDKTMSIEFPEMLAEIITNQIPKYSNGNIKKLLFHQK

[4] = target: Glucocorticoid receptor (Homo sapiens) (UniProt P04150); experiment: GR-EFC Redistribution (AID 451; calls by dose curve; note: potency is the fitted concentration of half-maximal effect); settings: CHO-K1 GR-EFC translocation, beta-gal luminescence, 2 h
Outline: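 Translocation of GR-ED fusion to nuclear EA restores b-gal, read by luminescence after 1 h room-temperature detection. Engineered CHO-K1 biosensor cells, 1,000/well, exposed 2 h at 37 C to titrations up to 46 uM final.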

[5] = target: Mitogen-activated protein kinase 10 (Mus musculus) (UniProt Q61831); experiment: JNK3 AlphaScreen Assay (AID 530; active = well fitted curve in either direction with a large enough effect, not every such curve was filed as active;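 note: kinase came from lysate of stimulated human HepG2 cells; signal reports phosphorylation of biotinylated GST-cJun 1-79 at Ser73 with 10 µM ATP; % is set by controls: 0 for no effect and ±100 for the full control effect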)
Outline: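 Compound titrations were preincubated 15 minutes at room temperature with substrate, antibody and pre-activated JNK3-containing HepG2 lysate. Reactions were started with 10 uM ATP and stopped with EDTA-containing bead buffer for AlphaScreen detection.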

[6] = target: 3',5'-cyclic-AMP phosphodiesterase 4B (Homo sapiens) (UniProt Q07343); experiment: qHTS Assay for Inhibitors of PDE-IV (AID 607; active = well fitted activation curve with a large enough effect in the main read-out, with a control signal flat, not every such curve was filed as active; note: % of control where 0% means no effect)
Chain of 3',5'-cyclic-AMP phosphodiesterase 4B (Homo sapiens) (Q07343 whole entry, looked up): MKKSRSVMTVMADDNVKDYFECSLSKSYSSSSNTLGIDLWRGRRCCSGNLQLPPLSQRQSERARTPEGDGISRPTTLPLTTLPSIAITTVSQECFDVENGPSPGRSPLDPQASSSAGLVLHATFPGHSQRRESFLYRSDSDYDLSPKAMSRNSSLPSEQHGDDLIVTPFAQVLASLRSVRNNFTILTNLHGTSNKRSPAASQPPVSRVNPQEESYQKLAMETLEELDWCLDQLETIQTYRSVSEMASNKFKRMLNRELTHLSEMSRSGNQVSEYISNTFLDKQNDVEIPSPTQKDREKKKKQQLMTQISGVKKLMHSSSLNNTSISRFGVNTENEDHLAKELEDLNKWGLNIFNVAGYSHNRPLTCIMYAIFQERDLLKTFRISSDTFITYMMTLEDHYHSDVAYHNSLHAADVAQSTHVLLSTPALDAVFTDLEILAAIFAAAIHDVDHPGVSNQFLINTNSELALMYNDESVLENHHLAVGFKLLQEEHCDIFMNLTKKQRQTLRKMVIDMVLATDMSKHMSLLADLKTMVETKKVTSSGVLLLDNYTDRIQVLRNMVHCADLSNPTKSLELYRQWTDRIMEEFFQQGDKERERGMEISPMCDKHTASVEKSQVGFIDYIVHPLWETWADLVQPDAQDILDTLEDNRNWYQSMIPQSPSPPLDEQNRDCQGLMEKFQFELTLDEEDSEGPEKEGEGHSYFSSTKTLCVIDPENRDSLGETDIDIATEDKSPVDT
Outline: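 ACTOne HEK293 cells carry a modified cAMP-gated CNG channel and express endogenous PDE4; plated 1000 cells/well, compounds up to 22.9 uM final. Membrane-potential dye fluorescence (ex 535/em 590) was read; parental cells received 10 uM forskolin + 100 uM RO 20-1724.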

[7] = qHTS Assay for Lipid Storage Modulators (AID 1519; calls by dose curve); settings: Drosophila S3 cells, BODIPY lipid droplet/cell ratio, laser cytometry, cells loaded with oleic acid; for activity change, negative = inhibition: at 57.5 µM (top of the series)
Outline: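 Cells seeded at 5,000 per well were treated with compounds over a concentration series and loaded with oleic acid (400 uM, as added). Lipid droplet fluorescence (488 nm excitation, 500-530 nm channel) was read by laser-scanning cytometry and normalized to 20 uM Triacsin C.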

[8] = target: Dual specificity protein kinase CLK4 (Homo sapiens) (UniProt Q9HAZ1); experiment: qHTS Assay for Inhibitors of CDC-like Kinase 4 (Kinase-Glo Assay) (AID 1770); note: % is set by controls: 0 for no effect and ±100 for the full control effect; nearly all actives have a fitted effect of over 65% in size
Chain of Dual specificity protein kinase CLK4 (Homo sapiens) (Q9HAZ1 whole entry, looked up): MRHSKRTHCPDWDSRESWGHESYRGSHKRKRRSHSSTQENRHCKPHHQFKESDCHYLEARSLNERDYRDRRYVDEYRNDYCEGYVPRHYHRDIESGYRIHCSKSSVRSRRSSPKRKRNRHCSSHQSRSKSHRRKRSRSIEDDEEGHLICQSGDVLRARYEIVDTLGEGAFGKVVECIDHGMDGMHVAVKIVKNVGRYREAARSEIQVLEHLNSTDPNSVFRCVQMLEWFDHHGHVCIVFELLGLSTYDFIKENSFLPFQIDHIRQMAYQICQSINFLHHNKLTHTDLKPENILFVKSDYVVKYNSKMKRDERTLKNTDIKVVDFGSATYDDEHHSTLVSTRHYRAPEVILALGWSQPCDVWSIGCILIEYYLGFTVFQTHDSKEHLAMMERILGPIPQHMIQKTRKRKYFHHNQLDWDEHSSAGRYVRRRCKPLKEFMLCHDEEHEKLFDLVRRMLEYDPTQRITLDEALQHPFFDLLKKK
Outline: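 Inhibition was judged from remaining ATP, measured by Ultra-Glo luciferase bioluminescence after Clk4 (25 nM) had acted on RS peptide at 1 uM ATP for 4.5 hours, room temperature.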

[9] = target: Dual specificity protein kinase CLK4 (Homo sapiens) (UniProt Q9HAZ1); experiment: qHTS Assay for Inhibitors of CDC-like Kinase 4 (ADP-Glo Assay) (AID 1771); note: % is set by controls: 0 for no effect and ±100 for the full control effect; nearly all actives have a fitted effect of over 70% in size
Outline: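 Luminescence from ADP-Glo reports ADP produced by 25 nM Clk4 acting on 100 uM RS repeat peptide with 1 uM ATP over 1 hr at room temperature; residual ATP is depleted before ADP is converted to ATP for detection.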

[10] = target: Dual specificity protein kinase CLK4 (Homo sapiens) (UniProt Q9HAZ1); experiment: qHTS Assay for Inhibitors of CDC-like Kinase 4 (ADP-FP Assay) (AID 1795);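 note: recombinant human CLK4 phosphorylating RS repeat peptide at 1 µM ATP; % is set by controls: 0 for no effect and ±100 for the full control effect; nearly all actives have a fitted effect of over 60% in size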
Outline: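 Inhibition of ADP formation by 6.25 nM Clk4 is measured using 1 uM ATP and 100 uM RS repeat peptide over one hour. Produced ADP displaces a fluorescent tracer from antibody, lowering polarization.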

[11] = target: Ubiquitin carboxyl-terminal hydrolase 1 (Homo sapiens) (UniProt O94782); experiment: Inhibitors of USP1/UAF1: Pilot qHTS (AID 504865);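 note: rhodamine fluorescence freed from ubiquitin-rhodamine substrate followed over time; top concentration of the series differs between compounds; % is set by controls: 0 for no effect and ±100 for the full control effect; nearly all actives have a fitted effect of over 35% in size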
Outline: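 Kinetic fluorescence assay: 1nM USP1/UAF1, 15 min compound preincubation, then 150nM Ub-Rho; 480/540 nm.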

[12] = Primary qHTS for small molecule stabilizers of the endoplasmic reticulum resident proteome: Secreted ER Calcium Modulated Protein (SERCaMP) assay (AID 1508630); note: % is set by controls: 0 for no effect and ±100 for the full control effect
Outline: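 GLuc-SERCaMP-expressing SH-SY5Y cells, pretreated 16 h with compound, are challenged with thapsigargin to empty ER calcium stores; after 4 h, coelenterazine is added directly to the medium and luminescence is imaged.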

[13] = target: Rap guanine nucleotide exchange factor 3 (Homo sapiens) (UniProt O95398); experiment: Confirmatory qHTS for antagonist of cAMP-regulated guanine nucleotide exchange factor 3 (EPAC1) (AID 1645880);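 note: plate controls were DMSO only for no effect and full effect of the ATA control for full effect; nearly all actives have a fitted effect of over 55% in size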
Chain of Rap guanine nucleotide exchange factor 3 (Homo sapiens) (O95398 whole entry, looked up): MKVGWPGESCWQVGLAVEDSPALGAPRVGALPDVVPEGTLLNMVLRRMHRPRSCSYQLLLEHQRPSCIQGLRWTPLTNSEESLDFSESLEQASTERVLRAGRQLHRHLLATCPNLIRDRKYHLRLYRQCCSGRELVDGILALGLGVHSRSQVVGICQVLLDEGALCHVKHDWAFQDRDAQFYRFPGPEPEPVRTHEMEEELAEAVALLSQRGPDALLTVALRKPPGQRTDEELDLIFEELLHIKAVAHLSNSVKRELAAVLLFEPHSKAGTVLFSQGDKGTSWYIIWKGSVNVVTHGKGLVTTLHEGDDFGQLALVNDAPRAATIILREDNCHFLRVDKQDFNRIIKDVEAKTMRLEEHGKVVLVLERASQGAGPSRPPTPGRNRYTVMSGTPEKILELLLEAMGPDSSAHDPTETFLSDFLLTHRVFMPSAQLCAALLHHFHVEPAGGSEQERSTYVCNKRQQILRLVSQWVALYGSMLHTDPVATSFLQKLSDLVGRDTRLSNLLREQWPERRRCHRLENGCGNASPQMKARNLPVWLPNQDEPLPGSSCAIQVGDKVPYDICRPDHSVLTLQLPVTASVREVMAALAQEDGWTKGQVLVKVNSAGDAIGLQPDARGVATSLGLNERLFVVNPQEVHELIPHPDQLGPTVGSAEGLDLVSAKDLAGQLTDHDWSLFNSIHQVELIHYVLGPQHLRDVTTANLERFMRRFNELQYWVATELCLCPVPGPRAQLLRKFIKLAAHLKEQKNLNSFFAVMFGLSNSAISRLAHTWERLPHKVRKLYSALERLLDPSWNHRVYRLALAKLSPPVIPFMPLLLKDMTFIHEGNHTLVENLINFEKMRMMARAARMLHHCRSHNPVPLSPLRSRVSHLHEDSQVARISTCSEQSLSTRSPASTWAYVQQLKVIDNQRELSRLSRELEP
Outline: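 Nucleotide exchange uses 100 nM EPAC1, 250 nM RAP1B-BODIPY-GDP and 50 uM GDP, with compounds in a concentration-titration series. After 5 min at room temperature, fluorescence (480 nm ex/540 nm em) is read every 5 min for 30 min. Data are normalized to control ATA and DMSO.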

[14] = target: Rap guanine nucleotide exchange factor 3 (Homo sapiens) (UniProt O95398); experiment: Confirmatory qHTS for agonist of cAMP-regulated guanine nucleotide exchange factor 3 (EPAC1) (AID 1645881);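 note: EPAC1 catalysed release of BODIPY-GDP from Rap1B seen as fluorescence loss; 100% = effect of cAMP agonist control; nearly all actives have a fitted effect of over 75% in size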
[15] = target: Rap guanine nucleotide exchange factor 4 (Homo sapiens) (UniProt Q8WZA2); experiment: Confirmatory qHTS for agonist of cAMP-regulated guanine nucleotide exchange factor 4 (EPAC2) (AID 1645884);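 note: nucleotide exchange releases bodipy-GDP from Rap1 and this lowers its fluorescence; % is set by controls: 0 for no effect and ±100 for the full control effect; nearly all actives have a fitted effect of over 65% in size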
Chain of Rap guanine nucleotide exchange factor 4 (Homo sapiens) (Q8WZA2 whole entry, looked up): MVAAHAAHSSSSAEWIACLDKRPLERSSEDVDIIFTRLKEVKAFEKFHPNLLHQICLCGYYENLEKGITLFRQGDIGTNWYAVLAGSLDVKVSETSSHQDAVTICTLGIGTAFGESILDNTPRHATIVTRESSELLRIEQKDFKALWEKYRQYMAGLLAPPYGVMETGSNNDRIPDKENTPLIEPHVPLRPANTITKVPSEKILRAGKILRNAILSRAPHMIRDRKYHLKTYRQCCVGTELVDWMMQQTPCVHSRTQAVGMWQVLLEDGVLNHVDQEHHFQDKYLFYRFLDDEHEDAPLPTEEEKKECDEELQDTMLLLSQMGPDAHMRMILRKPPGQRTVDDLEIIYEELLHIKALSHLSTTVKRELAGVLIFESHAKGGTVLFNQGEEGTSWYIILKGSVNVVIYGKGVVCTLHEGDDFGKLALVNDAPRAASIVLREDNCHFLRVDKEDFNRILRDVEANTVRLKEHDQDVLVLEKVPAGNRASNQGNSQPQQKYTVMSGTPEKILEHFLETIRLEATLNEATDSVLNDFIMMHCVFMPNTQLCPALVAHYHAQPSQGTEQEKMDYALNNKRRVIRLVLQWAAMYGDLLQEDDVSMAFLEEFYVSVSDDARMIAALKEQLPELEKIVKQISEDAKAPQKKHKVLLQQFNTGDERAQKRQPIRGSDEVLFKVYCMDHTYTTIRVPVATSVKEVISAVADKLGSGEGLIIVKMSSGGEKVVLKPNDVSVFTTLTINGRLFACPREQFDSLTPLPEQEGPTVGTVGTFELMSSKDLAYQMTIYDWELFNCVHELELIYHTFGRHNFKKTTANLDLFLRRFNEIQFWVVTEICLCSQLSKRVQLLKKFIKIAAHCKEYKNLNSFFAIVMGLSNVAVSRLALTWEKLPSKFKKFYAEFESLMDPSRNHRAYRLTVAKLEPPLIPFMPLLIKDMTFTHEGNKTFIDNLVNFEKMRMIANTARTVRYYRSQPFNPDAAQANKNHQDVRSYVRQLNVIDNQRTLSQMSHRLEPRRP

[16] = target: Rap guanine nucleotide exchange factor 4 (Homo sapiens) (UniProt Q8WZA2); experiment: Confirmatory qHTS for antagonist of cAMP-regulated guanine nucleotide exchange factor 4 (EPAC2) (AID 1645885); note: % is set by controls: 0 for no effect and ±100 for the full control effect; nearly all actives have a fitted effect of over 25% in size
[17] = AP1 Signaling Pathway (AID 357; active = well fitted curve in either direction with a large enough effect, not every such curve was filed as active; note: % is set by controls: 0 for no effect and ±100 for the full control effect); settings: ME-180 AP-1-bla reporter, EGF-induced, beta-lactamase ratio, 5 h; at 7.69 µM (top of the series) unless noted
Outline: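 AP-1-bla ME-180 cells with beta-lactamase reporter under AP-1 response element, stimulated with EC50 EGF; compounds titrated, 5 hours at 37 degrees Celsius. CCF4 read at 460/530 nm ratio; positive and negative modulators judged by AC50.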

[18] = Stat Signaling Pathway (AID 446; active = well fitted curve in either direction with a large enough effect, not every such curve was filed as active); settings: ME-180 SIE beta-lactamase reporter, IL-6 stimulated, 5 h; at 7.69 µM (top of the series) unless noted
Outline: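 ME-180 SIE-bla cells; overnight plating; cpd + IL-6 40 pM, 5 h, 37 C; LiveBLAzer 2.5 h RT; 460/530 nm emission ratio. Normalized to 300 pM IL-6 and 125 nM JAK inhibitor controls.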

[19] = target: Cytochrome P450 1A2 (Homo sapiens) (UniProt P05177); experiment: p450-cyp1a2 (AID 410; calls by dose curve; note: potency is the fitted concentration of half-maximal effect)
Outline: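 Luminescent readout of luciferin formed from Luciferin-ME by human CYP1A2; data normalized against complete inhibition by 57 uM furafylline. Enzyme 20nM, substrate 100uM at Km, 100mM KPO4 buffer, 60 min reaction at room temperature.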

[20] = target: Cytochrome P450 3A4 (Homo sapiens) (UniProt P08684); experiment: qHTS Assay for Activators of Cytochrome P450 3A4 (AID 885); note: potency is the fitted concentration of half-maximal effect; nearly all actives have a fitted effect of over 65% in size
Chain of Cytochrome P450 3A4 (Homo sapiens) (P08684 whole entry, looked up): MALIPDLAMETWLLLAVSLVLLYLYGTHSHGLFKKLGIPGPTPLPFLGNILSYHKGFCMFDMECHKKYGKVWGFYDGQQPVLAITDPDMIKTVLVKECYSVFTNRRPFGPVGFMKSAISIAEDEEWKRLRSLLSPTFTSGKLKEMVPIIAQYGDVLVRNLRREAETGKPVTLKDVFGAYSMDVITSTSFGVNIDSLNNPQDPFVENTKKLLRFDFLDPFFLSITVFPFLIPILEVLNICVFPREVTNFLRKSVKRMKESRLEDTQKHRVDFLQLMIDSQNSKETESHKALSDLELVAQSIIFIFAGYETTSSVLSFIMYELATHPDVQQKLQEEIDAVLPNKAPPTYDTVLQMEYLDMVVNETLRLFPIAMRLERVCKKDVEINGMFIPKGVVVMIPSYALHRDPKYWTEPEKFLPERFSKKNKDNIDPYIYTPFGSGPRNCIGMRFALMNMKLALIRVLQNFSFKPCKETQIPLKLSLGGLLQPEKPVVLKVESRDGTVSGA
Outline: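 20nM CYP3A4 + 25uM Luciferin-PPXE (=KM), 200mM KPO4; cpd 10 min RT; NADPH regen, 60 min RT; stop w/ detection buffer, 20 min; luminescence. Normalized to 57 uM ketoconazole.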

[21] = measured here: cell count channel max response
[22] = measured here: lipid channel max response

COc1ccc(-n2c(=O)c(-c3cc(F)cc(F)c3)nc3cnc(N(C)C)nc32)cc1
inactive: Potency [1] > 11.4 µM | activity change, negative = inhibition [2] 17.5% | Potency [3] > 9.22 µM | Potency [4] > 46 µM | outcome [5] | Potency [6] | activity change, negative = inhibition [7] 5.64% | Potency [8] | Potency [9] | Potency [10] | Potency [11] | Potency [12] | Potency [13] | outcome [14] | outcome [15] | Potency [16]
11.6%: max response [7, 21]
18.1%: max response [7, 22]

Cc1csc(-c2coc3cc(O[C@@H]4O[C@H](CO)[C@@H](O)[C@@H](O)[C@H]4O)ccc3c2=O)n1
inactive: Potency [12]

O=C1N[C@@H](Cc2c[nH]c3ccccc23)C(=O)N[C@H]1Cc1c[nH]c2ccccc12
inactive: Potency [12]

CC1=NN(c2ccc([N+](=O)[O-])cc2)C(=O)C1[N+](=O)[O-] (configuration not stated)
inactive: Potency [12]

Cc1noc(C)c1C(=O)N1CCC2(CCN(Cc3ccc(C#N)cc3)CC2)CC1
inactive: Potency [1] > 11.4 µM | activity change, negative = inhibition [17] 22% | activity, negative = inhibition [18] 2.67% | Potency [4] > 46 µM | Potency [6] | activity change, negative = inhibition [7] -1.31% | Potency [12] | Potency [13] | outcome [14] | outcome [15] | Potency [16]
10.9%: max response [7, 22]
9.89%: max response [7, 21]

COc1cccc(C(=O)CC2c3c(c(Br)c4c(c3OC)OCO4)CCN2C)c1 (configuration not stated)
inactive: Potency [12]

O=C(O)C1CCC[C@@H]2[C@@H]3CC(CN12)[C@@H]1CCCCN1C3 (some centres not stated)
inactive: Potency [12]

COc1cc2c(cc1OC)C(C(=O)c1ccc(OC)c(OC)c1O)=NCC2
inactive: Potency [12]

O=C(c1cccc(F)c1)N1CCC2(CC1)CN(c1cccc(-c3ccccc3)c1)C2
active: Potency [19] 12.6 µM | Potency [20] 3.16 µM
-20.8%: max response [7, 22]
inactive: Potency [1] > 11.4 µM | activity change, negative = inhibition [17] -6.1% | activity, negative = inhibition [18] -13.4% | Potency [4] > 46 µM | Potency [6] | activity change, negative = inhibition [7] -19.2% | Potency [12] | Potency [13] | outcome [14] | outcome [15] | Potency [16]
-4.49%: max response [7, 21]
